Screening data as filed in PubChem.
The list is not random: actives were taken first. Their share in the collection is about 1.2%.
TLR4 MyD88 comp: blocks binding of human TLR4 to MyD88; HeLa CL3-4 TLR4/MyD88 BLA complementation, FRET ratio; inhibition, % at 8.4 µM; 200,000 compounds, 0.18% hits; AID 861; in the data active means inhibition above about 25%;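 further: 0% = vehicle and 100% = reference inhibitor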
NPR1 activator: GC-A (human) enzyme activation; AID 1671463; activation, % at 10 µM; P16066; HEK293 GC-A cells, cGMP TR-FRET, EC30 ANP; 0% at EC30 ANP, 100% saturating ANP; 370,000 compounds, 0.14% hits; in the data active means activation above about 40%
Neddyl block: cullin neddylation inhibition; TR-FRET cullin neddylation, biochemical; inhibition, % at 25 µM; 360,000 compounds, 0.58% hits; AID 651699; in the data active means inhibition above about 36%
NPR2 activator: GC-B (human) receptor activation; 370,000 compounds, 0.11% hits; activation, % at 10 µM; HEK293-GC-B cells, CNP EC30, cGMP TR-FRET; 0% at EC30 CNP, 100% saturating CNP;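 active means activation at 10 µM reaching about 35% in either raw or pattern-adjusted values, limit read from the data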
NOD2-RIPK2 inh: blocks binding of human NOD2 to RIPK2; O43353; CHO BLA complementation NOD2-RIPK2, CCF4 ratio; inhibition, % at 4.98 µM; 360,000 compounds, 0.38% hits; AID 624267; in the data active means inhibition above about 21%;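 further: 0% = vehicle only and 100% = reference blocker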
TLR9-MyD88 inh: TLR9-MyD88 interaction inhibition | Q9NR96+Q99836 | CHO BLA complementation TLR9-MyD88, CCF4 FRET ratio | inhibition, % at 4.98 µM | 340,000 compounds, 0.21% hits | AID 504734;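 active means inhibition above the mean over all tested compounds plus 3 SD, cut at about 21% in these data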;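 further: 0% = DMSO only wells and 100% = clavulanate BLA inhibitor control wells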
NOD2-RIPK2 conf: confirmation of human NOD2-RIPK2 interaction inhibitors; 1,200 compounds, 70% hits; CHO cells, NOD2-RIPK2 BLA complementation, CCF4 FRET; AID 624370; shares compounds with NOD2-RIPK2 inh; inhibition, % at 4.98 µM;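 active means mean inhibition across replicates above a set limit taken from the earlier primary screen, cut at about 21% in these data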;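 further: 0% = DMSO-only wells and the high end = clavulanate BLA-blocked wells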
NOD2 BLA counter: hits BLA reporter in NOD2-RIPK2 inhibitor counterscreen. inhibition, % at 4.98 µM. 1,200 compounds, 57% hits. shares compounds with NOD2-RIPK2 inh. CHO BLA reporter, CCF4 FRET ratio. AID 624371;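 active means mean inhibition above the low-control mean inhibition plus three low-control SD, cut at about 11% in these data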;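 further: 0% = DMSO only wells and 100% = clavulanate high control wells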
Numbers without * were called inactive; i = inactive; nt = not tested or not shown.

SMILES | TLR4 MyD88 comp | NPR1 activator | Neddyl block | NPR2 activator | NOD2-RIPK2 inh | TLR9-MyD88 inh | NOD2-RIPK2 conf | NOD2 BLA counter
CC(=O)Nc1ccc(CN2CCc3c([nH]c4ccccc34)C2C(C)(C)C)cc1 (configuration not stated) | nt | -3 | 32 | 7 | 0 | -6 | nt | nt
O=C(Nc1ccc2c(c1)OCCO2)C(c1ccccc1F)n1c(=O)c(-c2cc3ccccc3[nH]2)nc2ccccc21 (configuration not stated) | nt | 7 | nt | 5 | 49* | nt | 45* | 67*
COc1ccc(/C=N/NC(=O)CCOc2ccccc2C)cc1OC | 7 | 2 | -12 | 4 | 0 | 4 | nt | nt
CCO[C@H]1OC(C(=O)NCc2ccccc2)=C[C@@H](c2ccc(Br)cc2)[C@@H]1CCCO | 3 | -6 | -23 | 2 | 29* | 0 | -20 | -5
Cc1cc(C=C2C(=O)c3ccccc3C2=O)c(C)n1-c1ccccc1 | 10 | 0 | -25 | -3 | -3 | 0 | nt | nt
O=S1(=O)c2ccc(N3CCC[C@@H]3CO)cc2O[C@H]2CCN1C2 | nt | 3 | nt | 7 | nt | nt | nt | nt
Cc1cc(NS(=O)(=O)C2CCN(C(=O)Cc3ccc(Cl)c(Cl)c3)CC2)no1 | nt | 3 | nt | -6 | nt | nt | nt | nt
COc1ccccc1CNC(=O)CCc1c(C)nc2cc(-c3ccccc3OC)nn2c1C | nt | 0 | nt | -6 | -5 | 9 | nt | nt
O=C(Nc1ccc2c(c1)OCCO2)C(c1ccncc1)n1c(=O)c(-c2cc3ccccc3[nH]2)nc2ccccc21 (configuration not stated) | nt | -1 | nt | -16 | 34* | nt | 37* | 58*
COc1ccccc1-c1cc(C(F)(F)F)nc(N2CCCC2)n1 | -6 | -8 | -8 | -1 | 6 | -1 | nt | nt
O=C(NC1CCCc2ccccc21)c1cccc(Br)c1 (configuration not stated) | 6 | -5 | 1 | -4 | -4 | 2 | nt | nt
COC(=O)C1CN(Cc2cn(Cc3ccc(OC)cc3)nn2)CCS(=O)(=O)N1Cc1ccc(OC)cc1 (configuration not stated) | nt | 0 | nt | -2 | nt | nt | nt | nt
COc1ccccc1NS(=O)(=O)c1c(C)[nH]c(C)c1C(=O)N1CCCC1 | nt | 5 | 0 | 6 | 36* | -9 | -5 | -7
CC(C)(C)NC(=O)C(c1ccc(C(F)(F)F)cc1)n1c(=O)c(-c2cc3ccccc3[nH]2)nc2ccccc21 (configuration not stated) | nt | 4 | nt | -1 | 45* | nt | 41* | 66*
CC(OC(=O)c1ccc(S(C)(=O)=O)c([N+](=O)[O-])c1)C(=O)NC1C2CC3CC(C2)CC1C3 (configuration not stated) | nt | 4 | 11 | 9 | 25* | nt | 65* | 8
Cc1ccc(NC(=S)N/N=C/c2ccc(Cl)c([N+](=O)[O-])c2)cc1 | -1 | 6 | -1 | -12 | 7 | 2 | nt | nt
C=C1C(=O)C23CCC4C(C)(C(=O)OC)CCCC4(C)C2CCC1(O)C3 (configuration not stated) | nt | 3 | -4 | 25 | 79* | 3 | 88* | 21*
COC(=O)C(C)(C(=O)OC)c1ccc([N+](=O)[O-])cn1 | 4 | -3 | -29 | 9 | -3 | -3 | nt | nt
CCOc1ccc(N=Cc2c(O)c3ccccc3oc2=O)cc1 | 0 | 5 | 0 | -2 | 8 | 4 | nt | nt
Cc1cccc(-c2cc(N3CCCN(C)CC3)n3nccc3n2)c1 | nt | 3 | nt | -4 | -12 | nt | nt | nt
COc1ccc(Nc2nc3ccccc3nc2NS(=O)(=O)c2ccc(NC(C)=O)cc2)cc1 | nt | -2 | 14 | 0 | -7 | -3 | nt | nt
O=C1C=C(c2ccccc2)C(=O)N1Nc1ccccc1 | 2 | 13 | -13 | 1 | 49* | 20 | 78* | 3
C[N+](C)(C)CCN1C(=O)c2ccccc2C1=O | nt | 2 | -1 | 1 | -10 | nt | nt | nt
COc1ccc(NS(=O)(=O)c2ccc3ccccc3c2)c2ncccc12 | nt | -2 | nt | 3 | 29* | 13 | 30* | 17*
CC(C)(C)NC(=O)C(c1ccc(C(F)(F)F)cc1)n1c(=O)c(-c2ccccc2)nc2ccccc21 (configuration not stated) | nt | 3 | 31 | 0 | -1 | nt | nt | nt
SMILES | TLR4 MyD88 comp | NPR1 activator | Neddyl block | NPR2 activator | NOD2-RIPK2 inh | TLR9-MyD88 inh | NOD2-RIPK2 conf | NOD2 BLA counter
O=S(=O)(c1cccs1)N1CCN(CC(O)COc2cccc(Br)c2)CC1 (configuration not stated) | 9 | 3 | 6 | 2 | 22* | -3 | -28 | 0
OCCCC1CCCN(Cc2cn[nH]c2-c2ccc(F)cc2F)C1 (configuration not stated) | -12 | 3 | 1 | 2 | 22* | -1 | 2 | -4
O=C(NCc1ccccc1)C(c1ccccc1)n1c(=O)c(-c2cc3ccccc3[nH]2)nc2ccccc21 (configuration not stated) | nt | -3 | nt | -3 | 48* | nt | 44* | 65*
O=C(OCc1cn(Cc2cccc(Cl)c2)nn1)N1CCCC1 | nt | 3 | nt | 0 | nt | nt | nt | nt
CC(=O)O[C@@H]1C[C@@]2(C)[C@@H](CC[C@H]2[C@@H](C)/C=C\CC(C)C)C2=C[C@@H](O)[C@@]3(O)C[C@@H](O)[C@H](O)C[C@]3(CO)[C@]21O | nt | 8 | -8 | -5 | -3 | nt | nt | nt
COC(=O)C1=C(C)NC(C)=C(C(=O)OC)C1C(=O)OCC(=O)N1CCCCC1C (configuration not stated) | nt | -2 | 23 | 10 | -12 | -3 | nt | nt
C[C@@H]1C(=O)N2N=Cc3cc4ccccc4cc3[C@H]2N2N=Cc3cc4ccccc4cc3[C@@H]12 | nt | -8 | nt | 1 | nt | nt | nt | nt
O=C(Cn1ncc(Cl)c(Cl)c1=O)Nc1ccc2c(c1)OCO2 | nt | 0 | -68 | -3 | 21* | 10 | 25* | 5
CC(C)(C)NC(=O)C(c1cccc2ccccc12)n1c(=O)c(-c2cc3ccccc3[nH]2)nc2ccccc21 (configuration not stated) | nt | -4 | nt | 0 | 40* | nt | 34* | 62*
COC(=O)[C@@]12C[C@@H](CC(=O)N3CCC(c4ccccc4)CC3)C(=O)N(Cc3cccc4ccccc34)C1=CCC(C)(C)C2 | nt | 0 | -8 | 5 | -6 | nt | nt | nt
O=C(Cn1ncc(Cl)c(Cl)c1=O)NC(=O)NC1CCCCC1 | nt | 16 | -294 | 12 | 28* | 6 | 47* | 8
COc1cc2c3nnc(-c4ccc(F)cc4)c-3cn(Cc3ccccc3)c2cc1OC | 22 | 7 | nt | -1 | 67* | 12 | 66* | 66*
Cc1ccc2c(c1)c(N=O)c(O)n2Cc1ccc(Cl)cc1 | 17 | 4 | 12 | 11 | 1 | 13 | nt | nt
C/C(=N\NC(=O)c1cc(-c2ccncc2)nc2ccccc12)c1ccc(N2CCOCC2)cc1 | -12 | -3 | -12 | 0 | 24* | 7 | 6 | 2
